For 27 molecules, Inhibition results are on record in ChEMBL document CHEMBL1157539, “Thousands of chemical starting points for antimalarial lead identification” (Nature, 2010).

Holding throughout (type): functional
For assay [1], the system named is Plasmodium falciparum. Nature of the assay: GSK_TCMDC: Inhibition of Plasmodium falciparum 3D7 in whole red blood cells, using parasite LDH activity as an index of growth. Test compounds present at 2uM.
Assay [2] deals with Plasmodium falciparum. Nature of the assay: GSK_TCMDC: Inhibition of Plasmodium falciparum Dd2 in whole red blood cells, using parasite LDH activity as an index of growth. Test compounds present at 2uM.
The subject of a further assay is HepG2. Nature of the assay: GSK_TCMDC: Percent inhibition of human HepG2 cell line. Test compounds present at 10uM.

Each structure is given as a SMILES string.

Regarding `O=C(C=Cc1ccc(Cl)c(Cl)c1)NCCCCCN1CCC(c2n[nH]c3ccccc23)CC1`, the Inhibition is on record as 99% in the assay on Plasmodium falciparum [1], 29% in the assay on Plasmodium falciparum [2] and 32% in the assay on HepG2.

With `CCn1cc(-c2cc(C(=O)Nc3ccc(OC)cc3C)c3ccccc3n2)c(C)n1`, the Inhibition in the assay on Plasmodium falciparum [1] is 97%; in the assay on Plasmodium falciparum [2], 100%; in the assay with HepG2 it was 0%.

With `Fc1ccc(-c2nc(NCc3cccc(C(F)(F)F)c3)nn2-c2cccc(C(F)(F)F)c2)cc1C(F)(F)F`, the Inhibition in the assay with Plasmodium falciparum [1] was 90%; with Plasmodium falciparum [2] it was 58%; in the assay with HepG2 it was 2%.

Take `COc1ccc2ncc(Cl)c(N3CCC(CCNCc4ccc5c(n4)NC(=O)CS5)CC3)c2c1.Cl`: the results for the Inhibition in the assay on Plasmodium falciparum [1], in the assay on Plasmodium falciparum [2] and in the assay with HepG2 were 89%, 82% and 33%, respectively.

As to `CN(CCC1CCN(C(=O)/C=C/c2ccc(Cl)c(Cl)c2)CC1)C1CCC(c2c[nH]c3ccccc23)CC1` (stereo unspecified), the Inhibition is 87% in the assay on Plasmodium falciparum [1], 9% in the assay with Plasmodium falciparum [2] and 57% with HepG2.

For `COc1ccc2ccccc2c1C=NN=c1cc(C)[nH]c2c(C)cccc12`, the figures for the Inhibition with Plasmodium falciparum [1], with Plasmodium falciparum [2] and in the assay with HepG2 were 100%, 94% and 0%, respectively.

With `O=C(Nc1ccccc1)N(Cc1cccc(-c2ccc(CNCc3ccc4c(c3)OCO4)cc2)c1)C1CCN(Cc2ccccc2)CC1.O=C(O)C(F)(F)F`, the Inhibition in the assay on Plasmodium falciparum [1] is 100%; in the assay with Plasmodium falciparum [2], 82%; with HepG2 it was 27%.

As to `Cc1cc(N2CCC(NS(=O)(=O)c3cccc4cccnc34)CC2)nc(Nc2cccc(C#N)c2)n1.O=C(O)C(F)(F)F`, the Inhibition in the assay on Plasmodium falciparum [1] stood at 98%; with Plasmodium falciparum [2] it was 87%; in the assay on HepG2 it was 12%.

As for `COc1ccc(S(=O)(=O)NC2CCN(c3ccnc4cc(Cl)ccc34)C2)cc1.O=C(O)C(F)(F)F` (stereo unspecified), the Inhibition worked out at 100% in the assay on Plasmodium falciparum [1], 86% with Plasmodium falciparum [2] and 12% in the assay on HepG2.

In the case of `CC(C)(C)OC(=O)Cn1cnc2cc(NC(=O)c3cc([N+](=O)[O-])cc([N+](=O)[O-])c3)ccc21`, the Inhibition in the assay on Plasmodium falciparum [1] stood at 100%; with Plasmodium falciparum [2], 97%; in the assay on HepG2, 11%.

With `O=C(Nc1ccc(F)cc1)NC1CCN(c2ccnc3cc(Cl)ccc23)CC1.O=C(O)C(F)(F)F`, the Inhibition is reported as 97% with Plasmodium falciparum [1], 57% with Plasmodium falciparum [2] and 10% in the assay with HepG2.

As to `CCCc1cn2c3c(cc(C(=O)N[C@@H](Cc4ccccc4)[C@H](O)CNC4CCCCC4)cc13)N(C)S(=O)(=O)CC2.O=CO`, the Inhibition in the assay with Plasmodium falciparum [1] is on record as 99%; in the assay with Plasmodium falciparum [2], 98%; in the assay with HepG2, 3%.

On to `Cn1ccnc1CNC(=O)c1ccc(-c2cccc(-c3nc4cc(C(F)(F)F)ccc4[nH]3)c2)cc1`, for which the Inhibition with Plasmodium falciparum [1] was 100%; in the assay on Plasmodium falciparum [2], 80%; in the assay with HepG2 it was 20%.

As to `COc1ccc(-n2nc(C)c3c2NC(=O)CC3c2ccccc2OCc2ccc(F)cc2)cc1` (stereo unspecified), the Inhibition was 93% in the assay with Plasmodium falciparum [1], 65% in the assay with Plasmodium falciparum [2] and 53% in the assay on HepG2.

Consider `CCOc1ccc(Br)cc1/C=C/C(=O)Nc1ccc(C2CCN(C)CC2)cc1`, for which the Inhibition was found to be 100% in the assay with Plasmodium falciparum [1], 71% with Plasmodium falciparum [2] and 30% in the assay with HepG2.

With `COc1ccc(-c2cccc(NC(=O)c3ccccc3)c2)cc1CN1CCCN(C)CC1.O=C(O)C(F)(F)F`, the Inhibition with Plasmodium falciparum [1] came out at 98%; with Plasmodium falciparum [2], 25%; in the assay on HepG2, 22%.

For the molecule `Cc1onc(-c2ccccc2)c1-c1nc(NC2CCCC(C)C2)no1` (stereo unspecified), the Inhibition was determined as 100% with Plasmodium falciparum [1], 46% in the assay on Plasmodium falciparum [2] and 22% with HepG2.

Turning to `CCCCCN1CCCC(NS(=O)(=O)c2ccc(C(=O)Nc3cccc(C(F)(F)F)c3)cc2)C1.O=C(O)C(F)(F)F` (stereo unspecified), the Inhibition was found to be 97% with Plasmodium falciparum [1], 3% with Plasmodium falciparum [2] and 30% with HepG2.

In the case of `O=C(NC1CC1)c1ccc(N2CCC(Cc3ccccc3)CC2)c([N+](=O)[O-])c1`, the Inhibition in the assay on Plasmodium falciparum [1] was 96%; in the assay on Plasmodium falciparum [2], 83%; in the assay with HepG2 it was 12%.

On to `O=C(Nc1cccc(C(F)(F)F)c1)Nc1nc2ccc([N+](=O)[O-])cc2s1`, for which the figures for the Inhibition with Plasmodium falciparum [1], in the assay on Plasmodium falciparum [2] and in the assay with HepG2 were 100%, 76% and 81%, respectively.

As to `Cc1cc(NC(=O)c2ccc(-c3ccccc3)cc2)no1`, the figures for the Inhibition in the assay on Plasmodium falciparum [1], in the assay with Plasmodium falciparum [2] and in the assay on HepG2 were 83%, 57% and 5%, respectively.

For `O=C(Nc1ccc(S(=O)(=O)N2CCCC2)cc1)c1cc(-c2cccnc2)nc2ccc(Cl)cc12`, the Inhibition was found to be 97% in the assay with Plasmodium falciparum [1], 95% in the assay with Plasmodium falciparum [2] and 4% in the assay on HepG2.

On to `Cc1ccccc1/N=C1\NC(=S)N(c2cccc(C(F)(F)F)c2)C12CCC(C(C)(C)C)CC2` (stereo unspecified), for which the results for the Inhibition in the assay with Plasmodium falciparum [1], in the assay with Plasmodium falciparum [2] and with HepG2 were 95%, 25% and 9%, respectively.

As for `COc1cccc(NC(=O)c2cc(C(=O)Nc3cccc(OC)c3)cc([N+](=O)[O-])c2)c1`, the Inhibition in the assay with Plasmodium falciparum [1] is 99%; with Plasmodium falciparum [2], 61%; in the assay on HepG2, 1%.

With `CNC(=O)c1ccc2nc(C3CC3)n(CC3CCN(S(=O)(=O)c4cccc(Cl)c4)CC3)c2c1.O=C(O)C(F)(F)F`, the Inhibition with Plasmodium falciparum [1] is 100%; with Plasmodium falciparum [2], 100%; in the assay with HepG2, 0%.

Take `Fc1cccc(COc2ccc(Nc3ncnc4sc(C#Cc5ncc[nH]5)cc34)cc2Cl)c1`: the Inhibition is 100% in the assay with Plasmodium falciparum [1], 95% with Plasmodium falciparum [2] and 55% with HepG2.

On to `COc1ccccc1N=C1SC(=Cc2cn(CC(=O)N3CCCc4ccccc43)c3ccccc23)C(=O)N1C1CCCCC1`, for which the Inhibition with Plasmodium falciparum [1] is on record as 100%; in the assay on Plasmodium falciparum [2] it was 99%; in the assay with HepG2, 10%.
